# According to PubChem BioAssay:
# Activity calls are given as the source filed them.
# Experiments:
# [1] = binders of probe aFSTL3 on microarray, primary screen, stem cell growth factor project, biochemical, small-molecule microarray, fluorescence 635/667 (AID 1064); conditions: higher = more signal;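 further: measures binding of the biotinylated anti-FSTL3 antibody to printed compounds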
# [2] = binders from COS7 lysate, DM2A8 probe, primary screen, torsin A project, cell lysate, small-molecule microarray, fluorescence 635/667 (AID 1065); conditions: higher = more signal, COS7 lysate expressing mutant human TOR1A
# [3] = binders of probe aFGF2 on microarray, primary screen, stem cell growth factor project, biochemical, small-molecule microarray, fluorescence 635/667 (AID 1067); conditions: higher = more signal;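 further: measures binding of biotinylated aFGF2 protein to printed compounds on slides; z-score merges feature fluorescence and signal-to-noise across triplicate slides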
# [4] = binders of probe aFGF10 on microarray, primary screen, stem cell growth factor project, biochemical, small-molecule microarray, fluorescence 635/667 (AID 1071); conditions: higher = more signal;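 further: score merges 667 nm spot intensity and signal to noise from triplicate slides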
# [5] = target: Neurogenic locus notch homolog protein 2 (Homo sapiens) (UniProt Q04721); experiment: Notch2 binders on small-molecule microarrays, primary screen, biochemical, small-molecule microarray, 635 nm fluorescence, stem cell growth factors (AID 1073); conditions: Notch2 binding, higher = more signal
# Sequence of Neurogenic locus notch homolog protein 2 (Homo sapiens) (Q04721 whole entry, looked up, canonical isoform): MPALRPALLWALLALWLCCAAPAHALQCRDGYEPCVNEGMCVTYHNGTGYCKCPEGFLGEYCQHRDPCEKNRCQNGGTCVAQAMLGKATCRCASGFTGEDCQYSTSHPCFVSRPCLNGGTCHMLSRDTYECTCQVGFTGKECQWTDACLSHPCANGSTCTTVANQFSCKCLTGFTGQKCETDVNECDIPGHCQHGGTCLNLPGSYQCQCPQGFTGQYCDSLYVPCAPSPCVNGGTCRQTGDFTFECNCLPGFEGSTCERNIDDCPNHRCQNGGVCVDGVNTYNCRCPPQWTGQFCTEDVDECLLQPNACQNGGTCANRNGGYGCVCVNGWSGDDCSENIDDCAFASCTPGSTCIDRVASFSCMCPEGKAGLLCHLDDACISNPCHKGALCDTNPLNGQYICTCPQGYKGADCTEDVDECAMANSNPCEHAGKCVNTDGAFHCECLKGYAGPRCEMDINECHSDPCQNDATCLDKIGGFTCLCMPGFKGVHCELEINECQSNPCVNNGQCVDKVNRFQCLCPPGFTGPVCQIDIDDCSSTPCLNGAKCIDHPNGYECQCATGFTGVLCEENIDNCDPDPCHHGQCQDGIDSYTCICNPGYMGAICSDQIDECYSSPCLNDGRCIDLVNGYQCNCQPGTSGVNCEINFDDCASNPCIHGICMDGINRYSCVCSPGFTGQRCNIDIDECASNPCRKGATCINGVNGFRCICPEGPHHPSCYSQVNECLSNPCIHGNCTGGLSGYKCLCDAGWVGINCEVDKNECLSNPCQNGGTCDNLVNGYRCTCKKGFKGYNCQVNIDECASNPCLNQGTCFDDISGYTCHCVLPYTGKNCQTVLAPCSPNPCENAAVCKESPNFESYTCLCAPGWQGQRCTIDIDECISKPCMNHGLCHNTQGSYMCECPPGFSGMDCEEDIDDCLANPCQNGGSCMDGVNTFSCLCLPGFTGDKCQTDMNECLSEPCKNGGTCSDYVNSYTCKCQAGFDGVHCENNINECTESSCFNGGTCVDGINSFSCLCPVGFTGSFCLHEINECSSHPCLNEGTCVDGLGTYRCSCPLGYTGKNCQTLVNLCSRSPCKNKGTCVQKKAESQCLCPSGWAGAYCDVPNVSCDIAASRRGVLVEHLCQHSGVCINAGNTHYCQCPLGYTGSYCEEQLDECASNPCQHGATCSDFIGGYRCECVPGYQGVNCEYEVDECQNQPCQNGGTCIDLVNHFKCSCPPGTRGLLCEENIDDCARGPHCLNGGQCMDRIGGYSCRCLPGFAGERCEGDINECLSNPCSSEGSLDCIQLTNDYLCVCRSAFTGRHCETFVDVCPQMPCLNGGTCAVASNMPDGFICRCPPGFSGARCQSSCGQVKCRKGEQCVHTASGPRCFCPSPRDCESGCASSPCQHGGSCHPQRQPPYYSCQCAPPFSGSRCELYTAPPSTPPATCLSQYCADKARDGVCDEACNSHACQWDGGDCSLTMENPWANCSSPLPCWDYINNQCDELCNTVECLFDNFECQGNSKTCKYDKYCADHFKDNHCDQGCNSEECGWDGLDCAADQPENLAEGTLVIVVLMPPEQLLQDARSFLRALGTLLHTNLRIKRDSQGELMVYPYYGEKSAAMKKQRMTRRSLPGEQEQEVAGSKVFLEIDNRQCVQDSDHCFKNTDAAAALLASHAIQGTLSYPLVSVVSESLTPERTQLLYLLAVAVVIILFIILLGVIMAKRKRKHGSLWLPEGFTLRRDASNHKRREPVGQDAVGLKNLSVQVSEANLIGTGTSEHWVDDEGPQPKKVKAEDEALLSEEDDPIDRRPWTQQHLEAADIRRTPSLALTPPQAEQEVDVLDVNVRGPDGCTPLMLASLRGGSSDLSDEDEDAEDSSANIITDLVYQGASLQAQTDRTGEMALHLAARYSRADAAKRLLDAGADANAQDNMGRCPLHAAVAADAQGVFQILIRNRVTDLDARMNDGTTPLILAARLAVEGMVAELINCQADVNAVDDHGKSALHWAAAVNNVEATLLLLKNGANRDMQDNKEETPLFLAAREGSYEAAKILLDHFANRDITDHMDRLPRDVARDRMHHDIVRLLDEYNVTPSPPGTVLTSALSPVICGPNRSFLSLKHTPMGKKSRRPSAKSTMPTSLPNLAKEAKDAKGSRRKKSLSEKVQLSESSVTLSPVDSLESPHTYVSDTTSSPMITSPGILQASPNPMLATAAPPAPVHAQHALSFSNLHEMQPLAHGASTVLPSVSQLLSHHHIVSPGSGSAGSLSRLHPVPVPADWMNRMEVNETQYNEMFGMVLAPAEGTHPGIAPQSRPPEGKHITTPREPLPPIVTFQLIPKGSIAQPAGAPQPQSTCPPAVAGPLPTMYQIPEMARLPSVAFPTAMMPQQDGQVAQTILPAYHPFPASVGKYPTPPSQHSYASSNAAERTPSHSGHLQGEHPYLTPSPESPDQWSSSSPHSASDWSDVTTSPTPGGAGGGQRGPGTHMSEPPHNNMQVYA
# [6] = target: Pro-neuregulin-1, membrane-bound isoform (Homo sapiens) (UniProt Q02297); experiment: NRG1 binders on small-molecule microarrays, primary screen, psychiatric disease protein project, biochemical, small-molecule microarray, fluorescence 635/667 (AID 1075); conditions: NRG1 binding, 635 nm fluorescence, higher = more signal;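 further: score combines 667 nm spot fluorescence with signal to noise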
# Sequence of Pro-neuregulin-1, membrane-bound isoform (Homo sapiens) (Q02297 whole entry, looked up, the tested form may be a part, canonical isoform): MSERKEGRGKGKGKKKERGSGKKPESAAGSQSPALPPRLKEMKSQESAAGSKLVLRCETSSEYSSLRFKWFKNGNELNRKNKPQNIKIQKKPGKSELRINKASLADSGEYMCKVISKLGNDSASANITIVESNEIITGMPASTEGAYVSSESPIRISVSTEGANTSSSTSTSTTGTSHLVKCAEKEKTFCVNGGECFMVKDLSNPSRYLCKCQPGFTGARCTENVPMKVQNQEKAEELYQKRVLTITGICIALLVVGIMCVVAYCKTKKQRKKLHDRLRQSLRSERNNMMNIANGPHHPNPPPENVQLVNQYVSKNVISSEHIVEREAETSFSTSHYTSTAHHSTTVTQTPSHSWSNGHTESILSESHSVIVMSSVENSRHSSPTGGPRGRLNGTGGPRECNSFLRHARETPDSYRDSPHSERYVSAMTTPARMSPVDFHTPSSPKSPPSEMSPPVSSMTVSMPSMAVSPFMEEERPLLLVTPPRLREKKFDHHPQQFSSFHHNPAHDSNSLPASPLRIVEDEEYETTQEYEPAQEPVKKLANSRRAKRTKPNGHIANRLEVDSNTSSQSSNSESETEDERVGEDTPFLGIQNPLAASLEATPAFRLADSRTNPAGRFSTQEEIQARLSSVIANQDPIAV
# [7] = system: Neuregulin-1 EGF-like domain; experiment: binders of neuregulin-1 EGF-like domain, primary screen, biochemical, small-molecule microarray, 635 nm fluorescence (AID 1081); conditions: small-molecule microarray binding, higher = more signal;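 further: binding of the protein to compounds printed on small-molecule microarray slides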
# [8] = FRG1 promoter luciferase signal modulators, primary screen, FRG1 inhibition for FSHD, cell-based, C2C12 myotubes, firefly/Renilla luciferase, luminescence (AID 1084); conditions: higher = more signal, called active from +8 up or from −8 down
# [9] = binders of probe aFST on microarray, primary screen, stem cell growth factor project, biochemical, small-molecule microarray, fluorescence 635/667 (AID 1086); conditions: higher = more signal;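 further: score merges 667 nm fluorescence with signal-to-noise of each printed compound spot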
# [10] = binders of probe aHhip on microarray, primary screen, stem cell growth factor project, biochemical, small-molecule microarray, fluorescence 635/667 (AID 1087); conditions: higher = more signal;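 further: score merges spot fluorescence at 667nm with spot signal to noise ratio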
Compound,composite z-score [1],composite z-score [2],composite z-score [3],composite z-score [4],composite z-score [5],composite z-score [6],composite z-score [7],z-score [8],composite z-score [9],composite z-score [10]
CC(C)(C)OC(=O)N1[C@@H](C=C(Br)Br)COC1(C)C,-0.195,-0.0287,0.0014,0.348,0.519,-0.0961,0.286,-1.42 (inactive),0.125,0.0302
COC(=O)[C@H]1N=C(c2ccc(OCCCO)cc2)O[C@H]1c1ccccc1N=[N+]=[N-],1.6,0.707,0.184,0.48,1.01,0.544,1.21,4.9 (inactive),1.04,-0.0994
O=C(c1ccccc1)N1Cc2ccccc2C[C@@]2(N=C(c3ccc(OCCCO)cc3)O[C@H]2c2ccccc2)C1=O,-0.302,0.564,-0.0538,0.458,1.13,1.05,1.21,-3.39 (inactive),0.229,0.201
COc1c(C)cc(-c2cc3c(c(CCc4ccccc4)n2)[Si](C(C)C)(C(C)C)O[C@H]3c2ccccc2)cc1C,-0.473,-0.0939,-0.166,-0.0024,-0.0773,-0.133,-0.0748,-0.278 (inactive),0.125,-0.0296
COC(=O)[C@H](Cc1ccccc1)N1CC(C)(OC)O[C@@H](Cc2ccccc2)[C@H]1/C=C/C1CC1 (stereo not given in full),0.016,0.12,-0.073,-0.194,0.144,0.0246,0.484,-0.218 (inactive),-0.205,-0.331
COC(=O)[C@@]1(Cc2ccccc2)[C@H]2c3cc(C(=O)N(C)C)n(CCF)c3C[C@H]2CN1C(=O)c1ccccc1,1.57,2.12,0.181,0.103,1.31,2.17,0.592,1.52 (inactive),0.974,-0.0296
Cc1ccc(S[C@]2(C(=O)NCc3ccccc3)CC(=O)N(Cc3ccccc3C(F)(F)F)[C@@H]2c2ccc(CO)cc2I)cc1,0.412,-0.135,-0.106,-0.655,-0.717,1.56,0.472,-0.701 (inactive),-0.319,-0.251
COCCCNC(=O)[C@@]1(Cc2ccccc2I)c2ccccc2C(=O)N(C2CCCCC2)[C@H]1c1ccc(CO)cc1,-0.101,0.346,-0.0064,0.527,0.452,0.857,1.35,-4.02 (inactive),-0.729,-0.0994
CO[C@H]1O[C@H](CO)[C@@H](OC(=O)Nc2ccccc2)[C@@H]2OC(=O)[C@@H](Cc3ccccc3)C/C=C/C[C@H](Cc3ccccc3)C(=O)O[C@@H]12,-0.263,1.24,-0.0737,0.393,-0.0327,0.379,0.324,-0.461 (inactive),0.241,0.176
COc1ccc(C(O)C2C=CC3C(=O)N(C)C(=O)C3N2Nc2ccccc2)cc1 (stereo not given),0.402,0.467,0.042,0.701,1.7,2.03,1.27,1.71 (inactive),0.791,-0.271
CCc1cccc(NC(=O)O[C@H]2[C@H](OC(=O)Nc3ccccc3-c3ccccc3)[C@H](OC(=O)Nc3ccccc3-c3ccccc3)[C@@H](OC)O[C@@H]2CO)c1,-0.189,0.42,0.155,0.576,1.54,1.48,1.11,-0.714 (inactive),1.14,-0.214
CCCC1(C(=O)OC)C=C2C(=C(C(C)C)C(=O)C2C)CN1 (stereo not given),0.578,-0.241,-0.133,-0.397,-0.052,0.688,-0.15,1.89 (inactive),-0.0967,-0.0645
C=CCOC(=O)[C@H]1[C@@H]2C(=O)O[C@@H](c3ccccc3)[C@@H](c3ccccc3)N2[C@@H](c2ccc(OCCOC(=O)[C@H]3C[C@H]4C(=O)NCC(=O)N4[C@H]3c3ccc(O)cc3)cc2)[C@]12C(=O)Nc1ccccc12,0.924,0.933,-0.0355,0.738,1.2,1.57,1.33,0.575 (inactive),0.389,0.49
Cc1ccc(S[C@]2(C(=O)NCCN3CCOCC3)CC(=O)N(C(C)C)[C@@H]2c2ccc(CO)cc2I)cc1,1.15,-0.158,-0.0805,-0.11,-0.521,1.69,1.35,-0.977 (inactive),0.153,-0.166
C=C(COC)C(=O)CC[C@H](OC(C)=O)c1ccccc1OCCO,-0.0661,0.697,-0.167,0.484,-0.987,-0.493,0.355,-0.0831 (inactive),-0.215,-0.0994
O=C(NCC(F)(F)F)[C@@H]1c2ccccc2C(=O)N(Cc2cc(C(F)(F)F)cc(C(F)(F)F)c2)[C@H]1c1ccc(CO)cc1,-0.381,-0.147,-0.203,-0.155,0.154,1.73,1.25,-0.884 (inactive),-0.192,-0.0296
CN1C(=O)C2C(C1=O)C1C=C(CCCO)C2C(C2CC2)N1C (stereo not given),0.227,-0.144,0.078,0.333,0.196,0.496,0.625,-0.818 (inactive),-0.196,-0.385

Compound,composite z-score [1],composite z-score [2],composite z-score [3],composite z-score [4],composite z-score [5],composite z-score [6],composite z-score [7],z-score [8],composite z-score [9],composite z-score [10]
OCCCc1cc[n+](Cc2cc3c(cc2Br)OCO3)cc1,0.622,-0.226,-0.116,-0.782,-0.914,1.23,0.583,0.584 (inactive),-0.222,-0.383
C[C@]1(C(=O)NCC(F)(F)F)c2ccccc2C(=O)N(Cc2cc(C(F)(F)F)cc(C(F)(F)F)c2)[C@H]1c1ccc(CO)cc1,0.227,-0.616,-0.0578,0.0766,-0.317,0.275,1.11,0.549 (inactive),0.0351,-0.0994
C=CCNC(=O)[C@@H]1[C@H]2C(=O)O[C@H](c3ccccc3)[C@H](c3ccccc3)N2[C@H](c2ccc(O)cc2)[C@@]12C(=O)N(C(=O)OCCOC)c1ccc(C#CCC(C(=O)OC)C(=O)OC)cc12,-0.292,1.27,0.048,0.769,1.14,0.946,1.18,-0.614 (inactive),0.884,0.0266
C=CC[C@H](O)c1ccc(O)c2ccccc12,-0.112,0.821,-0.0558,0.513,0.61,0.826,1.3,-0.0666 (inactive),0.193,0.0749
CC(C)C[C@@H]1NC(=O)[C@@H]2C[C@H](C(=O)NCCCCCNC(=O)CS)[C@H](c3ccc(O)cc3)N2C1=O,0.0099,1.8,-0.0986,-0.435,0.0232,1.75,1.17,2.98 (inactive),-0.265,-0.0994
COc1ccc([Si](C)(C)[C@@H]2[C@@H](CC(=O)N3CCC[C@H]3CO)O[C@]3(C(=O)N(Cc4cccc(N5C(=O)c6cccc7cccc5c67)c4)c4ccccc43)[C@H]2C)cc1,-0.401,0.342,-0.0666,0.219,-0.321,1.22,1.06,-1.01 (inactive),0.019,-0.0618
COCCOC(=O)N1C(=O)[C@@]2(c3cc(C#CCCO)ccc31)[C@H](c1ccc(O)cc1)N1[C@H](c3ccccc3)[C@H](c3ccccc3)OC(=O)[C@H]1[C@@H]2C(=O)NC[C@H](O)c1ccccc1,-0.0825,0.332,-0.0271,0.589,0.163,1.25,1.29,-1.69 (inactive),0.0962,-0.0645
CC(C)N1C(=O)[C@@]2(Cc3ccccc31)c1ccccc1C(=O)N(Cc1ccccc1C(F)(F)F)[C@H]2c1ccc(CO)cc1,-0.303,0.0613,-0.0775,0.108,0.339,0.39,1.46,-0.641 (inactive),0.086,-0.116
Cc1ccc(S[C@]2(C(=O)NC3CC3)CC(=O)N(C3Cc4ccccc4C3)[C@@H]2c2ccc(CO)cc2I)cc1,0.851,-0.1,-0.133,-0.0222,-0.603,0.996,0.381,-2.24 (inactive),-0.228,-0.286
C=CCNC(=O)[C@H]1[C@@H]2C(=O)O[C@@H](c3ccccc3)[C@@H](c3ccccc3)N2[C@@H](c2ccc(O)cc2)[C@]12C(=O)Nc1ccccc12,0.318,0.111,-0.0628,-0.519,-1.15,0.992,1.09,-2.15 (inactive),-0.228,0.0749
[N-]=[N+]=NCc1ccccc1C[C@]1(C(=O)N2CCCCC2)COC(c2ccc(OCCCO)cc2)=N1,0.438,0.184,-0.0151,1.01,0.207,1.13,0.996,-4.13 (inactive),1.68,2.35
[N-]=[N+]=Nc1ccccc1C[C@@]1(C(=O)NCC(O)CO)N=C(c2ccc(OCCCO)cc2)O[C@@H]1c1ccccc1N=[N+]=[N-] (stereo not given in full),-0.175,0.045,0.285,0.311,0.194,1.62,0.848,-0.858 (inactive),0.941,-0.134
C=C(C(=O)CC[C@@H](OC(=O)c1ccccc1-c1ccccc1C(=O)O)c1cccc(OCCO)c1)C(C)C,-0.308,2.23,-0.0577,1.22,0.234,0.535,-0.141,0.345 (inactive),-0.156,0.154
CCCCCN1CC=CC23O[C@@H]4/C=C\CCCOC(=O)C4[C@H]2C(=O)N(CCCCCO)[C@@H]3C1=O (stereo not given in full),0.239,-0.291,-0.103,-0.501,-0.581,-0.315,-0.786,-0.225 (inactive),-0.841,-0.164
CC(C)[Si](C#Cc1ccccc1)(O[C@H](c1ccccc1)c1cn(Cc2ccccc2)nn1)C(C)C,-0.527,0.884,-0.123,0.76,0.534,0.8,1.28,0.92 (inactive),0.0643,0.107
CN1C(=O)C2C=CC(C(O)c3ccc([N+](=O)[O-])cc3)N(Nc3ccccc3)C2C1=O (stereo not given),-0.001,0.135,0.235,0.889,1.62,1.75,1.16,-0.439 (inactive),0.955,-0.156
